Reference: the supplement of paper PMC10849652
About 7,900 targets were measured; listed, in parts, are those with a hit and a random draw of the rest. About 0.6% of all pairs of compound and target were hits. Unmarked numbers belong to inactive results.

Legend:
Assay in all cases: log2 fold change, soluble protein after heating vs DMSO (PISA); higher = thermal stabilisation; K562 cells, 10 uM, 30 min; active = over 0.2 and 3.5 SD of the protein, either way, in both replicates (recomputed)
IRAK-1-4 Inhibitor I = compound: C1COCCN1CCN2C3=CC=CC=C3N=C2NC(=O)C4=CC(=CC=C4)[N+](=O)[O-] [IRAK-1-4 Inhibitor I]
Outline: (§1)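 K562 cells at 2×10^6 cells/mL were treated for 30 min with 10 μM compound, and aliquots were heated for 3 min over 48°C-58°C before pooling. Extraction used PBS with 0.5% NP-40 at 4°C, and soluble protein was the supernatant after 21,000xg for 90 min, measured by TMTpro 16plex LC-MS/MS with channel sums equalised. Thermal stability values, relative to control samples and from duplicates, are log2 fold changes.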

ibrutinib = compound: C=CC(=O)N1CCC[C@@H](n2nc(-c3ccc(Oc4ccccc4)cc3)c3c(N)ncnc32)C1 [ibrutinib]
Outline: as §1

[1] = compound: CC(=O)c1cnc2ccc(-c3cc(Cl)c(O)c(Cl)c3)nc2c1N[C@H]1CC[C@H](CN(C)C)CC1
Outline: as §1

ralimetinib = compound: CC(C)(C)Cn1c(N)nc2ccc(-c3[nH]c(C(C)(C)C)nc3-c3ccc(F)cc3)nc21 [ralimetinib]
Outline: as §1

[2] = compound: CC(C)(O)CC(=O)NCCn1ccc2ncnc(Nc3ccc(Oc4cccc(C(F)(F)F)c4)c(Cl)c3)c21
Outline: as §1

[3] = compound: CC(C)C1=C2N=C(C=C(N2N=C1)NCC3=CC=CC=C3)NCCCCCCN
Outline: as §1

[4] = compound: CC(C)C[C@@H](C=O)NC(=O)[C@H](CC(C)C)NC(=O)[C@H](CC(C)C)NC(=O)OCc1ccccc1
Outline: as §1

pinometostat = compound: CC(C)N(C[C@H]1O[C@@H](n2cnc3c(N)ncnc32)[C@H](O)[C@@H]1O)[C@H]1C[C@@H](CCc2nc3cc(C(C)(C)C)ccc3[nH]2)C1 [pinometostat]
Outline: as §1

[5] = compound: CC1=C(C(CC(=O)N1)C2=CC=C(C=C2)C(F)(F)F)C(=O)NC3=C(C=C4C(=C3)C=NN4)F
Outline: as §1

[6] = compound: CC1=C(C2=C(C=C1)C(=O)C3=CC=CC=C3N2CCCN)C
Outline: as §1

[7] = compound: CC1=C(C=C(C=C1)NC(=O)C2=CC(=CC=C2)C(C)(C)C#N)NC3=CC4=C(C=C3)N=CN(C4=O)C
Outline: as §1

[8] = compound: CC1=C(C=C(C=C1)NC(=O)C2=CC(=CC=C2)N(C)C)NC(=O)C3=CC=C(C=C3)O
Outline: as §1

[9] = compound: CC1=CC=C(C=C1)SC2=C3C=C(SC3=CN=C2)C(=O)N
Outline: as §1

[10] = compound: CC1=NC(=CC=C1)C2=C(N=C(N2)C(C)(C)C)C3=CC4=NC=CN=C4C=C3
Outline: as §1

Nexturastat A = compound: CCCCN(Cc1ccc(C(=O)NO)cc1)C(=O)Nc1ccccc1 [Nexturastat A]
Outline: as §1

vemurafenib = compound: CCCS(=O)(=O)Nc1ccc(F)c(C(=O)c2c[nH]c3ncc(-c4ccc(Cl)cc4)cc23)c1F [vemurafenib]
Outline: as §1

[11] = compound: CCCS(=O)(=O)Nc1ccc(F)c(C(=O)c2c[nH]c3ncc(Cl)cc23)c1F
Outline: as §1

[12] = compound: CCCc1cc(C)[nH]c(=O)c1CNC(=O)c1cc(-c2ccnc(N3CCN(C)CC3)c2)cc2c1cnn2C(C)C
Outline: as §1

givinostat = compound: CCN(CC)Cc1ccc2cc(COC(=O)Nc3ccc(C(=O)NO)cc3)ccc2c1 [givinostat]
Outline: as §1

barasertib = compound: CCN(CCCOc1ccc2c(Nc3cc(CC(=O)Nc4cccc(F)c4)[nH]n3)ncnc2c1)CCOP(=O)(O)O [barasertib]
Outline: as §1

UniProt Q8IX18, sequence (Q8IX18 whole entry, looked up): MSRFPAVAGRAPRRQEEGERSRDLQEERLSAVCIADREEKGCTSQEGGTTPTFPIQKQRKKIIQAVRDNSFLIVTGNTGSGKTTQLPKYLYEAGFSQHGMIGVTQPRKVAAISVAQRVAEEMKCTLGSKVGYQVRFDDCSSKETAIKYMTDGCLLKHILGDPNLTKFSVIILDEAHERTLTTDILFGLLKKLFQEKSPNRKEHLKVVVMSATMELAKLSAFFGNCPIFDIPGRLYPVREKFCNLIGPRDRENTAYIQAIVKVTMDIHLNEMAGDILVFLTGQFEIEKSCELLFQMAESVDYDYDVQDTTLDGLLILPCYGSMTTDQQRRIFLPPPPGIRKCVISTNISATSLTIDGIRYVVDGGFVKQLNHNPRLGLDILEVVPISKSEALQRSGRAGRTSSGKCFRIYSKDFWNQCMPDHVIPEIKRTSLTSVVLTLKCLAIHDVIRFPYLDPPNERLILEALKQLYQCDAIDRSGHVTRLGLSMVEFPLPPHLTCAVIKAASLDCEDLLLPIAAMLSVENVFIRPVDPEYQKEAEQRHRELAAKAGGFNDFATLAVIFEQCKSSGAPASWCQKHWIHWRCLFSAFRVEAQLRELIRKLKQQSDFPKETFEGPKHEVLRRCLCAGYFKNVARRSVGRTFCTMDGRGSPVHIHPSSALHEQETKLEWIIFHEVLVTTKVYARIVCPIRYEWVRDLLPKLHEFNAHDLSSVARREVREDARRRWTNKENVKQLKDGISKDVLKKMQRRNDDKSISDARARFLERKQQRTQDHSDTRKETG
UniProt Q13011, sequence (Q13011 whole entry, looked up): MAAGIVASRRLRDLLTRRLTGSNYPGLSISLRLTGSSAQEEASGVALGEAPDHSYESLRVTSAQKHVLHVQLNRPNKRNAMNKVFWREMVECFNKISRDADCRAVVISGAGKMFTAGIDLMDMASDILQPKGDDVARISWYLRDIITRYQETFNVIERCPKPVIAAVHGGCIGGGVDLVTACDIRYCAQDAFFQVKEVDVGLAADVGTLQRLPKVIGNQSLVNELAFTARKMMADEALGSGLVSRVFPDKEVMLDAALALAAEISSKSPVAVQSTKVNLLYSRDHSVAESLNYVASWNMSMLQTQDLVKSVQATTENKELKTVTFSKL
UniProt Q99848, sequence (Q99848 whole entry, looked up): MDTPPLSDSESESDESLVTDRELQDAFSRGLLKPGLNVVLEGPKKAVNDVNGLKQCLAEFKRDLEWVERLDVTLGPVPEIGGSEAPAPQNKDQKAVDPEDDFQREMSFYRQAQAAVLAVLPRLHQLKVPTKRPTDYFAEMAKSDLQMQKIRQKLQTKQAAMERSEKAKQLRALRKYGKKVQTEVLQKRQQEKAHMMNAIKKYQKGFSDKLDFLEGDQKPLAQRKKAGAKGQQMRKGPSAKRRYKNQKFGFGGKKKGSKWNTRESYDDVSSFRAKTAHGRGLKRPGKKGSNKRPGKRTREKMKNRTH
UniProt Q7Z7A3, sequence (Q7Z7A3 whole entry, looked up): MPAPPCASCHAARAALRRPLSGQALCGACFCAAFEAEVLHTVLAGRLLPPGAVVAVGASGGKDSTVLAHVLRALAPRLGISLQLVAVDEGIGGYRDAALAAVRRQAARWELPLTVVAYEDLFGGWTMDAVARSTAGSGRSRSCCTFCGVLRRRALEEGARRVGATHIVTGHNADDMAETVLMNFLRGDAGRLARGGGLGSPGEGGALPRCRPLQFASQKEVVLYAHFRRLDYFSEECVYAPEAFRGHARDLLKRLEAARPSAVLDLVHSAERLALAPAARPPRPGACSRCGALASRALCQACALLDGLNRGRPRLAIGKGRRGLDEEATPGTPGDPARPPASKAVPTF
UniProt P11182, sequence (P11182 whole entry, looked up): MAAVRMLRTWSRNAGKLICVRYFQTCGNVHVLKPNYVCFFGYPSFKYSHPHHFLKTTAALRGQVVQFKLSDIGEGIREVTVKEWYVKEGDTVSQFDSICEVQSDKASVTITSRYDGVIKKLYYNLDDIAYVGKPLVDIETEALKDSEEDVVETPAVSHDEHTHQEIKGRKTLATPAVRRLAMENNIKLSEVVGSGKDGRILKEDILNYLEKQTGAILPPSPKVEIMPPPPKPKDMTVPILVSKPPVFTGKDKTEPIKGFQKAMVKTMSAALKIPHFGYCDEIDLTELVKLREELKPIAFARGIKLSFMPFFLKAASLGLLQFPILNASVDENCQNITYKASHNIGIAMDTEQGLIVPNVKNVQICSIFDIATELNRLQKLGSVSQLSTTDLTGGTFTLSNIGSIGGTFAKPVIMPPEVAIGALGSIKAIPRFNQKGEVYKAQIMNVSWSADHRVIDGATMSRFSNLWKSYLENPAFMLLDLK
UniProt Q9Y5Q0, sequence (Q9Y5Q0 whole entry, looked up): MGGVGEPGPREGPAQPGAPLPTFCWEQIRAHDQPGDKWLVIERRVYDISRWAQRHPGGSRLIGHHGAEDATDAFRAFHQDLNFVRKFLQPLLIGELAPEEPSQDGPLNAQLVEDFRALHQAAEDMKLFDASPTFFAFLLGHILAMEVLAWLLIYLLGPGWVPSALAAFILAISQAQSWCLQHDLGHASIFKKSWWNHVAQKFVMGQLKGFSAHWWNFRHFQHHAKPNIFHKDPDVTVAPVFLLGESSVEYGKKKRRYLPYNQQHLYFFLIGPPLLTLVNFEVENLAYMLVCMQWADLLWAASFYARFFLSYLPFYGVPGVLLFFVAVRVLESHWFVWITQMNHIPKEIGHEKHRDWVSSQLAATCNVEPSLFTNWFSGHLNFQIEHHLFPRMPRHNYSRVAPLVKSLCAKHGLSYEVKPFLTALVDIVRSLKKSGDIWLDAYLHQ
UniProt P50570, sequence (P50570 whole entry, looked up): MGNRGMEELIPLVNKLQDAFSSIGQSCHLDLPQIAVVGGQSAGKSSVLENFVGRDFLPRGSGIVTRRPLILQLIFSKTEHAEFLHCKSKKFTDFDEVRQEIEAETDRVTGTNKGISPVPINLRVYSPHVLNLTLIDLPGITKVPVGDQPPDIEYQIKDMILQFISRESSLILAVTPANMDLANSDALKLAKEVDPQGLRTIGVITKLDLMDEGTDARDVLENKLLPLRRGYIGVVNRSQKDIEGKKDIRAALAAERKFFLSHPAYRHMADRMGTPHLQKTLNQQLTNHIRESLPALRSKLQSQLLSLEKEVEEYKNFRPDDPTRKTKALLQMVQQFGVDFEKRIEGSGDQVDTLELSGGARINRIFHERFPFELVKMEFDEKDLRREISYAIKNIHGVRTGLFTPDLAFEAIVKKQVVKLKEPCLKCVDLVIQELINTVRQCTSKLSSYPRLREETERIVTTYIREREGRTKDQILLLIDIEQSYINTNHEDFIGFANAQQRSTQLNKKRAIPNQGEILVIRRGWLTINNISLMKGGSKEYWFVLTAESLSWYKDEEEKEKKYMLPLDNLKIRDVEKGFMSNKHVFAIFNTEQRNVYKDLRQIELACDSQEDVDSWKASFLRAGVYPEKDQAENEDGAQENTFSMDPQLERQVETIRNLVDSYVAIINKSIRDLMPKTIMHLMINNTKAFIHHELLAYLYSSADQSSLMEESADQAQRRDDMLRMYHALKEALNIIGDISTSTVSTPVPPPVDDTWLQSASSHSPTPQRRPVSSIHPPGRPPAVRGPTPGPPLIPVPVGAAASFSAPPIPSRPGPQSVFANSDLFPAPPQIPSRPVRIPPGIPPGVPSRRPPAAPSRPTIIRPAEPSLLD
UniProt Q0VG06, sequence (Q0VG06 whole entry, looked up): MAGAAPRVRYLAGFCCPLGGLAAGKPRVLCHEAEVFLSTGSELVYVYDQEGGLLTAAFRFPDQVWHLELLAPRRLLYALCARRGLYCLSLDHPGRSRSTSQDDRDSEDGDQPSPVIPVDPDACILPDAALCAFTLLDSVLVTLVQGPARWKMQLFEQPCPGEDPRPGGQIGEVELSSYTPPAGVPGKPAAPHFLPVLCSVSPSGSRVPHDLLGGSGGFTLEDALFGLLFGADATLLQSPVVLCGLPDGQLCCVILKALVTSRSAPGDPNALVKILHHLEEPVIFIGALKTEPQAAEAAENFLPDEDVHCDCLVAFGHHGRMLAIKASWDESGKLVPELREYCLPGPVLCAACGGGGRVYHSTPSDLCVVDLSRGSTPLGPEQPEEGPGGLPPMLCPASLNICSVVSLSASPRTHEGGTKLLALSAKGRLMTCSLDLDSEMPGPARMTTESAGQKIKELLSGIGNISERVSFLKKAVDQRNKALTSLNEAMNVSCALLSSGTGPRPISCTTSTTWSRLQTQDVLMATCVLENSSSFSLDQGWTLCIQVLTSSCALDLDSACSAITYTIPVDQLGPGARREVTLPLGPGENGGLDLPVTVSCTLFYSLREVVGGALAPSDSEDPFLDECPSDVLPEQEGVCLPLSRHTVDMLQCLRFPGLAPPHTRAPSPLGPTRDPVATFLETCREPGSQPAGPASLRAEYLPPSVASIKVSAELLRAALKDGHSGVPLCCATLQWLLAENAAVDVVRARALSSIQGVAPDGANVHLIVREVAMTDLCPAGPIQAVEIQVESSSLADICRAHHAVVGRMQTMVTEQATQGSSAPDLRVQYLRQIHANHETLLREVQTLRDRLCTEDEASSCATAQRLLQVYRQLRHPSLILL
UniProt O60888, sequence (O60888 whole entry, looked up): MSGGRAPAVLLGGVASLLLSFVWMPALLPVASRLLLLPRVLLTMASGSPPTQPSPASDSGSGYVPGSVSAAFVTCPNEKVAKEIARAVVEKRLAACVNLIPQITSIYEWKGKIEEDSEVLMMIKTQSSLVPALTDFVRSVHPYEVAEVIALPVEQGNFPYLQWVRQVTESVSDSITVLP
UniProt Q96LJ7, sequence (Q96LJ7 whole entry, looked up): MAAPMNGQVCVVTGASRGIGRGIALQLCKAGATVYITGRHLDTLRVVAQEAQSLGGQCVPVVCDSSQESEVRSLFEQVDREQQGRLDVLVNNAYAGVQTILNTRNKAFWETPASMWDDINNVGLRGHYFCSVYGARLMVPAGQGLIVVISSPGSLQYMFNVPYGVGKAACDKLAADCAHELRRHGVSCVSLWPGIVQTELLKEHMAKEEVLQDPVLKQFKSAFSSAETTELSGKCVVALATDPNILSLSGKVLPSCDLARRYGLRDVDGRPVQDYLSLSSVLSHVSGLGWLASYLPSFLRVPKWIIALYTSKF

Row | Target | log2 fold change (IRAK-1-4 Inhibitor I) | log2 fold change (ibrutinib) | log2 fold change [1] | log2 fold change (ralimetinib) | log2 fold change [2] | log2 fold change [3] | log2 fold change [4] | log2 fold change (pinometostat) | log2 fold change [5] | log2 fold change [6] | log2 fold change [7] | log2 fold change [8] | log2 fold change [9] | log2 fold change [10] | log2 fold change (Nexturastat A) | log2 fold change (vemurafenib) | log2 fold change [11] | log2 fold change [12] | log2 fold change (givinostat) | log2 fold change (barasertib)
1 | CTU1 (UniProt Q7Z7A3) | 0.026 | 0.041 | 0.02 | 0.005 | -0.054 | -0.052 | -0.041 | 0.007 | 0.007 | -0.021 | 0.011 | -0.023 | 0.061 | 0.059 | -0.022 | 0.065 | 0.034 | -0.035 | 0.043 | 0
2 | EXOC5 (UniProt O00471) | -0.062 | -0.002 | -0.01 | 0.015 | -0.03 | -0.344 (active) | 0.014 | 0.078 | 0 | -0.061 | 0.006 | -0.022 | -0.007 | 0.056 | 0.017 | 0.046 | 0.08 | -0.028 | 0.118 | 0.031
3 | DBT (UniProt P11182) | -0.004 | 0.019 | 0.021 | 0.109 | 0.006 | 0.027 | 0.023 | 0.002 | 0.015 | 0.352 (active) | 0.001 | -0.017 | 0.01 | -0.015 | 0.024 | -0.011 | 0.015 | -0.042 | 0.005 | -0.033
4 | DHX40 (UniProt Q8IX18) | 0.047 | -0.04 | -0.069 | -0.036 | -0.07 | -0.075 | -0.038 | 0.047 | 0.061 | 0.096 | 0.105 | -0.047 | 0.02 | -0.027 | 0.12 | 0 | 0.043 | 0.025 | 0.087 | -0.002
5 | DNM2 (UniProt P50570) | 0.022 | 0.017 | -0.023 | -0.02 | -0.081 | -0.075 | 0.029 | -0.014 | -0.012 | 0.076 | -0.016 | -0.043 | 0.009 | 0.024 | -0.057 | 0.016 | 0.033 | -0.007 | 0.036 | 0.054
6 | DOHH (UniProt Q9BU89) | 0.127 | 0.137 | 0.103 | 0.004 | 0.244 | 0.045 | -0.106 | 0.011 | 0.02 | 0.189 | 0.083 | -0.069 | 0.084 | -0.091 | -0.144 | 0.001 | -0.059 | -0.063 | -0.068 | -0.274
7 | CUTA isoform 2 (UniProt O60888) | 0.074 | -0.018 | 0.085 | -0.046 | -0.104 | 0.038 | -0.09 | -0.009 | 0.005 | 0.15 | -0.121 | -0.011 | 0.013 | 0.044 | 0.169 | 0 | 0.044 | 0.16 | -0.044 | 0.015
8 | DHRS1 (UniProt Q96LJ7) | 0.037 | 0.105 | 0.045 | 0.014 | 0 | 0.614 | 0.21 | -0.087 | 0.003 | 0.071 | 0.357 | -0.143 | -0.166 | -0.202 | 0.096 | 0.29 | -0.079 | 0.088 | 0.068 | -0.05
9 | EBNA1BP2 (UniProt Q99848) | -0.143 | -0.013 | 0.013 | 0.27 | 0.124 | 0.213 | -0.026 | 0.439 | 0.006 | -1.4 (active) | -0.014 | -0.033 | -0.07 | -0.153 | 0.438 | -0.042 | 0.004 | 0.113 | 0.174 | -0.187
10 | FAF2 (UniProt Q96CS3) | 0 | -0.026 | -0.034 | 0.103 | -0.029 | -0.044 | 0.03 | 0.053 | 0.008 | 0.044 | 0.015 | -0.021 | 0.008 | -0.016 | 0.009 | 0.038 | 0.008 | -0.039 | 0.036 | 0.021
11 | FAAP100 (UniProt Q0VG06) | 0.026 | -0.247 | -0.025 | -0.065 | -0.085 | -0.043 | -0.05 | 0.013 | -0.097 | 0.055 | -0.004 | -0.001 | -0.039 | 0.066 | -0.327 (active) | 0 | -0.033 | 0.167 | 0.024 | 0.051
12 | DNTTIP2 (UniProt Q5QJE6) | -0.027 | 0.045 | -0.265 | 0.089 | 0.046 | -0.234 | 0.046 | 0.266 | -0.017 | -0.975 (active) | 0.033 | 0.028 | -0.087 | -0.061 | 0.151 | -0.015 | -0.064 | -0.1 | 0.057 | -0.062
13 | DDX5 (UniProt P17844) | -0.114 | 0.002 | -0.358 (active) | -0.024 | -0.189 | -0.12 | 0.069 | 0.017 | -0.067 | 0.072 | 0.136 | -0.131 | 0.036 | 0.112 | 0.033 | 0.142 | 0.174 | 0.036 | 0.178 | 0.122
14 | ECH1 (UniProt Q13011) | 0.056 | -0.003 | -0.058 | 0.087 | -0.112 | -0.164 | -0.033 | 0.003 | 0.086 | 0.076 | 0.005 | -0.027 | 0.044 | 0.014 | -0.032 | 0.012 | -0.003 | -0.065 | 0.129 | 0.035
15 | FADS3 (UniProt Q9Y5Q0) | 0.029 | 0.018 | -0.031 | -0.064 | -0.121 | -0.011 | 0.102 | 0.038 | -0.033 | 0.054 | 0.031 | -0.002 | -0.012 | 0.031 | -0.096 | 0.01 | 0.026 | -0.069 | -0.108 | 0.042
16 | DCTN1 isoform 4 (UniProt Q14203) | -0.101 | -0.02 | -0.001 | 0.114 | -0.086 | -0.303 (active) | 0.07 | 0.138 | -0.002 | 0.019 | 0.022 | -0.017 | 0.015 | -0.039 | 0.116 | -0.015 | 0.019 | 0.102 | 0.104 | 0.033
